PKM2 inh: blocks activity of human pyruvate kinase M2 | Potency, µM (titrated, usually from 57.5 µM), usual class: inhibitors | 0.058% of 260,000 active | purified PKM2, ATP generation, Kinase-Glo luminescence; active means well fitted inhibition curve with a large enough effect; further: nearly all actives have a fitted effect of over 60% in size
Target sequence (P14618 whole entry, looked up): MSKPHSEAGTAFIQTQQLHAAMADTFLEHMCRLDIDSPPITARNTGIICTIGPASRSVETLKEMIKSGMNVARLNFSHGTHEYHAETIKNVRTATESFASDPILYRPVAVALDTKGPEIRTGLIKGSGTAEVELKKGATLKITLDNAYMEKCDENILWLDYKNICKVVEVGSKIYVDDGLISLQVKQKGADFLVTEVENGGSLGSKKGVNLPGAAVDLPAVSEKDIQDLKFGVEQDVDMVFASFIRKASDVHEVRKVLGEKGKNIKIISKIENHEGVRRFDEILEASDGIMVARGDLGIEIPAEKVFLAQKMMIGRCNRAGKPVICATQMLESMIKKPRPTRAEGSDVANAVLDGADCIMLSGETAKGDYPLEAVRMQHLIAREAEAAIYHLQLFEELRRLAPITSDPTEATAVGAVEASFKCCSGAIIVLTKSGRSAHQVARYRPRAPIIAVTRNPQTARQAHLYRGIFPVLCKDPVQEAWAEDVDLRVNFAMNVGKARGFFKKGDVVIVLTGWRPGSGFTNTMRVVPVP
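Enzyme run at intermediate activity with final 0.1 mM ADP, 0.5 mM PEP (50 mM imidazole pH7.2, 50 mM KCl, 7 mM MgCl2), incubated 1 h at r.t. ATP formed read by Kinase-Glo luminescence, normalized to no-enzyme (full inhibition) and uninhibited wells.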
Each line names hits and unclear results; the compound was inactive in the other large screens. Shown is part of a subset that was picked to be rich in hits.

O=C(O)c1cc(NC(=O)c2cccc(C(=O)Nc3cc(C(=O)O)cc(C(=O)O)c3)c2)cc(C(=O)O)c1	PKM2 inh 13µM
COC(=O)c1ccc(S(=O)(=O)c2ccccc2)c(N)c1	none
CC(=O)C1=C(c2cccc([N+](=O)[O-])c2)N(C(C)=O)n2c(C)nnc2S1	none
CC1CN(C(=O)c2ccc(COc3ccccc3Br)o2)CC(C)O1 (stereo not given)	none
CCN(CC)c1ccc(/C=C2\SC(=O)N(C(C)C)C2=O)o1	none
CCOC(=O)c1c(-c2ccc(C)o2)csc1NC(=S)NC(=O)N(C)C	none
O=C(O)c1cccc(Cn2c(Cl)c(/C=N/NC(=O)c3cc4ccccc4cc3O)sc2=O)c1	none
COc1ccc(-c2cc(=O)[nH][nH]2)cc1	none
O=C(N1CCOCC1)N1CCN(S(=O)(=O)c2ccc(F)cc2)CC1	none
C/C=C\C=C/C(=O)Nc1cccc(C2=NOC3(C2)C[C@H](C(N)=O)N(C(=O)Cc2ccc([N+](=O)[O-])cc2)C3)c1 (stereo not given in full)	none
Cc1ccc(/C=N/N2CCN(Cc3cccc4ccccc34)CC2)o1	none
CC(C)CCN1CCN(Cc2cccc3cccnc23)CC1CCO (stereo not given)	none
COc1ccc(C/C(N)=N/OC(=O)c2cccc([N+](=O)[O-])c2)cc1	none
COc1cccc(C(=O)C(C#N)=C(SC)SC)c1	none
CN(CC1CCCN(CCc2cccc(C(F)(F)F)c2)C1)C(=O)c1cc2ccccc2o1 (stereo not given)	none
COc1ccccc1NC(CC(=O)c1ccccc1)C(=O)OCC(=O)c1ccc(F)cc1 (stereo not given)	none
CCOC(=O)c1c(-c2ccc(C)o2)csc1NC(=O)COC(=O)c1cccs1	none
CCOC(=O)c1c(C)[nH]c(-c2csc(N)n2)c1C	none
CCOc1cc(NC(=O)c2cccs2)c(OCC)cc1NC(=O)c1cccnc1	none
COc1ccc(C(=O)O/N=C(\N)Cc2ccc(Cl)cc2)cc1OC	none
COc1ccc(/C(N)=N/OC(=O)c2ccco2)cc1	PKM2 inh 18µM
Cc1nn(-c2nc3ccccc3[nH]2)c(=O)c2ccccc12	PKM2 inh 16µM
O=C(Oc1ccc2ccc(O)cc2c1)c1ccccc1Cl	none
COCCn1c(=S)[nH]c2ccc(N(C)C)cc2c1=O	none
Cc1cccc(/C(N)=N/OC(=O)c2cccs2)c1	PKM2 inh 13µM
COCCCn1c(SCC(=O)Nc2ccc(NC(=O)c3ccco3)c(OC)c2)nc2ccccc2c1=O	none
Cc1ccc(C(=O)O/N=C(\N)c2ccccn2)c(Cl)c1	PKM2 inh 14µM
COc1ccccc1CNC(=O)C1CCN(S(=O)(=O)c2ccc3c(c2)OCCCO3)CC1	none
O=c1[nH]c2ccccc2nc1Cc1ccc([N+](=O)[O-])cc1	none
N/C(CS(=O)(=O)c1ccccn1)=N\OC(=O)c1ccccc1Cl	none
Cc1ccc(C(=O)O/N=C(\N)c2ccccc2)c(Cl)c1	PKM2 inh 18µM
COc1cccc(CNc2nc3ccccc3n2C)c1O	none
O=C(Nc1cccc(O)c1)c1cccc(S(=O)(=O)Nc2cccc(O)c2)c1	none
COc1ccc(C(=O)Nc2ncc3c(n2)CC(c2ccco2)CC3=O)cc1 (stereo not given)	none
COc1ccc(S(=O)(=O)c2cnc3ccccc3n2)cc1	none
N/C(=N\OC(=O)c1ccc(Cl)cc1Cl)c1ccccn1	PKM2 inh 14µM
CCOC(=O)c1cnc(SCC(=O)c2ccc3c(c2)OCCO3)nc1N	none
COc1ccc(-c2cc3c(nn2)-c2ccccc2C3=O)cc1	PKM2 inh 16µM
O=C(COC(=O)c1cccs1)c1ccc2c(c1)OCCO2	PKM2 inh 28µM
O=C(NCc1cccc(C(F)(F)F)c1)N1CCN(S(=O)(=O)c2ccccc2F)CC1	none
COc1cccc(S(=O)(=O)N2CCN(C(=O)c3ccco3)CC2)c1	none
COC(=O)N1[C@H](C)C=C[C@]1(Cc1ccccc1)C(=O)NCc1ccc(C)o1	none
CC(=O)N1CCN(c2ccc(NC(=O)c3cccc(C)c3)cc2)CC1	none
COc1ccc(NC(=O)/C(Cl)=C(/Cl)S(=O)Cc2ccc(Cl)cc2)cn1 (stereo not given)	none
Cc1cc2nnc(SCC(=O)Nc3ccc(Cl)cc3)n2c(N)n1	none
O=C(/C=C\c1ccco1)c1ccc(NC(=O)c2ccco2)cc1	none
Nc1nc(NCc2ccco2)nc(Nc2cccc(F)c2)c1[N+](=O)[O-]	none
CNCc1nc2ccccc2[nH]1	none
N#CC(c1ccc(O)cc1)c1ncc(C(F)(F)F)cc1Cl (stereo not given)	none
C=CCN1C(=O)N/C(=C/c2ccc(C)o2)C1=O	none
Cc1cc(NC(=O)c2ccco2)ccc1NC(=O)c1ccco1	PKM2 inh 14µM
O=c1[nH]c(C(F)(F)F)nc2ccccc12	none
O=C(COC(=O)c1ccc(NS(=O)(=O)c2ccc3c(c2)OCCO3)cc1)NC1CC1	none
COCCn1c(=O)[nH]c2cc(C(=O)N3CCN(c4cccc(C)c4C)CC3)ccc2c1=O	none
CN(C)c1ccc(/C=N/NC(=O)c2ccnn2C)cc1	PKM2 inh 7.9µM
N#CCC(=O)Nc1ccc(C(=O)Nc2cccc(S(N)(=O)=O)c2)cc1	none
COc1cccc(C(=O)O/N=C(\N)c2ccccn2)c1	PKM2 inh 8.9µM
